Compound activity deposited in PubChem by several laboratories.
The list is not random: actives were taken first. Their share in the collection is about 4.8%.
Calb FLC – C. albicans growth inhibition with fluconazole, primary screen, CaCi-2 strain, Alamar Blue fluorescence; C. albicans CaCi-2 (fluconazole-resistant clinical isolate) + fluconazole, 48 h; growth inhibition, % (no concentration beside the values); 300,000 compounds, 0.57% hits; AID 1979, 2009;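 active = growth inhibition above about 58% in most replicates, limit read from the data, passing the limit was not always enough; inconclusive = exactly half the replicates above a set limit; inactive = most replicates below a set limit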;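 note: all wells also contain fluconazole at 8 µg/ml as a sub-toxic cotreatment; 0% = median of DMSO wells and 100% = median of geldanamycin control wells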
MPTP block – mitochondrial permeability transition pore inhibitors, primary screen, biochemical, isolated mouse mitochondria, absorbance. AID 602449, 2012. Ca2+ swelling absorbance, 30 min. inhibition, % at 10 µM. 360,000 compounds, 1.4% hits;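 active = inhibition of 50% or more, scaled per plate between neutral and stimulator controls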;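 note: 0% = DMSO wells given calcium and 100% = 1 mM EGTA wells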
CSC inhib – cancer stem cell viability inhibitors, primary screen, luminescence; cancer stem cell-like cells viability; inhibition, % at 7.5 µM; 300,000 compounds, 1.1% hits; in the data active = inhibition above about 75%; inconclusive = no clear call, values can overlap the other calls; tested in HMLE shEcad cells
Mdm2-MdmX inh – inhibitors of human Mdm2-MdmX association, primary screen, cell-based, luminescence, split luciferase, SaOS-2, uHTS; Protein Mdm4 (Homo sapiens) + E3 ubiquitin-protein ligase Mdm2 (Homo sapiens), …; SaOS-2 split-luciferase Mdm2/MdmX complementation; inhibition, % at 8 µM; 330,000 compounds, 3% hits; AID 485346, 2010;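 active = inhibition of at least 50% at 8 µM in the primary screen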
Target sequence (O15151 whole entry, looked up): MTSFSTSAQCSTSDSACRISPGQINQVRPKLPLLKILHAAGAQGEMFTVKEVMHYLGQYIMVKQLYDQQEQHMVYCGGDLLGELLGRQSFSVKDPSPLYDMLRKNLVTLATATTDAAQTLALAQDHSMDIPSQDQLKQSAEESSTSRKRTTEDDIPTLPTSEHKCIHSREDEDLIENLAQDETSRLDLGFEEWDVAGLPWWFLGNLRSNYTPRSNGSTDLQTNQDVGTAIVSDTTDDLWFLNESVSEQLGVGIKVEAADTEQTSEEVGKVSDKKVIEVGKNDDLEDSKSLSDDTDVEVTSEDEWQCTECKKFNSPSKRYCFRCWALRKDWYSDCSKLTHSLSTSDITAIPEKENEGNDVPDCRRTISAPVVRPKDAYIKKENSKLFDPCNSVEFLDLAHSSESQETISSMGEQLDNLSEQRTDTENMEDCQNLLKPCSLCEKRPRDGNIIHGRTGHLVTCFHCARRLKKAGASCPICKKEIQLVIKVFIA
Target sequence (Q00987 whole entry, looked up): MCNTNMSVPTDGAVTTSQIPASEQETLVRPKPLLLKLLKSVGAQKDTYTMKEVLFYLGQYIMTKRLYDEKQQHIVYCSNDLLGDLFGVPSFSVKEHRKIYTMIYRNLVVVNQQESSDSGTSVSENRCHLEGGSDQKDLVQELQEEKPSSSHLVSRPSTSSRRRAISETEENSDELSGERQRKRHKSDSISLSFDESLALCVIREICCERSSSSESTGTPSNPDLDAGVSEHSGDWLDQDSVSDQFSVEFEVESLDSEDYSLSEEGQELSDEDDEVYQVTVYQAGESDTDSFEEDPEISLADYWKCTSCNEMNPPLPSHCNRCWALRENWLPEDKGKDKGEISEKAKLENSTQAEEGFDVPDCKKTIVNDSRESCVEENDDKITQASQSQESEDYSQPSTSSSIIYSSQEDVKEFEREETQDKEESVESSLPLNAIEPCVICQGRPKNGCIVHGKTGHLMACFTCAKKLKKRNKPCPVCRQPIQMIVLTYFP
Beta cell apopt – inhibitors of cytokine-induced beta cell apoptosis, primary screen, luminescence | 300,000 compounds, 0.8% hits | protection from apoptosis, % (no concentration beside the values) | INS-1E cytokine-induced death, ATP luminescence, 48 h; percent of positive-control rescue, neutral wells zero;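 active = Every replicate reaches about 75%, or at least half do and their mean reaches it too, limit read from the data; inconclusive = At least half of replicates reach the limit but their mean does not; inactive = Under half of replicates reach the limit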;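 note: 0% = cytokine-treated negative control wells and 100% = positive control rescue; higher means more ATP so stronger rescue from cytokine killing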
Mdm2-MdmX conf – Mdm2-MdmX complex disruptors, retested hits, confirmation, luminescence, single concentration; shares compounds with Mdm2-MdmX inh; Mdm2-MdmX binding, luminescent assay; inhibition, % at 8 µM; 10,000 compounds, 55% hits; AID 489028, 2010; in the data active = inhibition above about 40%
FLuc counter – full-length luciferase signal inhibition, confirmation, counter-screen for Mdm2/MdmX interaction inhibitor project, cell-based, single concentration, SaOS-2; shares compounds with Mdm2-MdmX inh; SaOS-2 full-length luciferase counterscreen, luminescence; inhibition, % at 8 µM; 6,200 compounds, 77% hits; AID 504607, 2011;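 active = mean inhibition at 8 µM reaching about 37%, which flags the compound as non-specific, limit read from the data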;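 note: p53-null SaOS-2 cells with luciferase driven by a doxycycline-inducible promoter; compound on cells about two nights before reading with doxycycline added after day one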
Numbers without * were called inactive; ? = inconclusive; nt = no result given.

SMILES | Calb FLC | MPTP block | CSC inhib | Mdm2-MdmX inh | Beta cell apopt | Mdm2-MdmX conf | FLuc counter
COc1ccccc1NS(=O)(=O)c1ccc(-c2cnc(C3CC3)o2)cc1 | 8 | -1 | 17 | 70* | 16 | 64* | 81*
O=C(NCc1ccco1)c1ccc2c(=O)n(-c3ccccc3)c(=S)[nH]c2c1 | -2 | 1 | -8 | 50* | -1 | -4 | nt
COc1ccc(OC)c(NC(=O)Cn2nc(C)c3ccccc3c2=O)c1 | 2 | 1 | -15 | -7 | -3 | nt | nt
Cc1ccc(S(=O)(=O)N2CCCCC2)cc1C(=O)N(C)CC(=O)Nc1ccc(Cl)c(C(F)(F)F)c1 | -10 | 5 | 42 | 55* | 19 | 68* | 49*
CC1(c2ccccc2)CC(C)(C)n2c(O)c(C3=NC(=S)NC3=O)c3cccc1c32 (configuration not stated) | -2 | 17 | 20 | 68* | 4 | 25 | nt
Cc1cccc(NC(=O)c2c(F)c(F)c(F)c(F)c2F)c1 | -29 | 0 | -6 | 17 | 3 | nt | nt
Cc1cccc2c(=O)c(Br)c(C)n(Cc3ccccc3)c12 | -7 | 1 | 0 | 8 | -2 | nt | nt
CCOC(=O)c1c(NC(=O)C2=C(C)NC(=S)NC2c2ccc(CC)cc2)sc(C)c1C (configuration not stated) | -7 | nt | 20 | 64* | 5 | 18 | nt
CC(=O)Nc1ccc(C(=O)N2CCCC(c3cc(C(=O)NCc4ccccc4)no3)C2)cc1 (configuration not stated) | nt | 0 | nt | nt | nt | nt | nt
CCOC(=O)/C(C#N)=C/c1cc(C)n(-c2ccccc2)c1C | 28 | 1 | -10 | 52* | -5 | 66* | 170*
O=S(=O)(NCC(c1ccccc1)N1CCC(O)CC1)c1ccc(Cl)cc1 (configuration not stated) | -12 | 0 | 2 | -8 | -5 | nt | nt
CCCCN1C(=O)C2(OCCCO2)c2cccc(C)c21 | 4 | -1 | -3 | -19 | -10 | nt | nt
O=[N+]([O-])c1ccc(CN2CCN(Cc3c[nH]c4ccccc34)CC2)cc1 | -21 | 2 | -16 | -3 | 3 | nt | nt
O=C(CCl)Nc1cccc(S(=O)(=O)NC2=NCCCCC2)c1 | nt | 0 | 61 | 62* | -18 | 69* | 36
Cc1sc2ncnc(N3CCC(C(=O)Nc4ccc(S(N)(=O)=O)cc4)CC3)c2c1C | nt | -2 | nt | 61* | -8 | 43* | 72*
CCOc1ccc2c(c1)C(=NNC(=O)c1ccncc1)c1cc(OCC)ccc1-2 | 3 | 6 | 52 | 66* | 65 | 52* | 55*
Cc1ccc(N2CC(C(=O)Nc3ncc([N+](=O)[O-])s3)CC2=O)cc1 (configuration not stated) | 21 | 7 | -3 | 4 | 8 | nt | nt
N#C/C(=C/c1cn(CC(=O)O)c2ccccc12)C(=O)Nc1ccccc1 | -3 | -2 | 2 | 51* | 3 | -16 | nt
COc1ccccc1N=C(C)C1=C(O)CC(c2ccccc2)CC1=O (configuration not stated) | 4 | 0 | 41 | 61* | 28 | 55* | 79*
COc1ccc2cc(C)c(SCC(=O)Nc3cc(C)on3)nc2c1 | 1 | 3 | nt | 50 | nt | 10 | nt
c1ccc(OCc2nc3ccccc3s2)cc1 | 0 | 1 | -11 | -66 | -3 | nt | nt
O=C(NCCCN1CCCC1)c1ccc2c(c1)N(Cc1cccc(Cl)c1)C(=O)c1ccccc1S2=O (configuration not stated) | -6 | -1 | -7 | 53* | -4 | 14 | nt
Cc1cc(C(=O)NNC(=S)NCc2ccco2)n(C)n1 | 6 | 0 | -8 | 23 | nt | nt | nt
COc1ccc(CN2C(=O)c3cccc4cccc(c34)C2c2nc3ccccc3[nH]2)cc1 (configuration not stated) | nt | 1 | nt | nt | nt | nt | nt
COc1cc(/C=N/N=C(N)N)ccc1OCc1ccc(Cl)cc1 | -3 | 4 | 50 | 101* | 98* | 50* | 127*
SMILES | Calb FLC | MPTP block | CSC inhib | Mdm2-MdmX inh | Beta cell apopt | Mdm2-MdmX conf | FLuc counter
COc1ccc(C(=O)C(CCCCC(CN(C)C)C(=O)c2ccc(OC)cc2)CN(C)C)cc1 (configuration not stated) | ? | 5 | 1 | 86* | 1 | 59* | 31
Cc1cccc(N2NC(=O)/C(=C/c3ccc(-c4ccc(Cl)c(C(=O)O)c4)o3)C2=O)c1 | 103* | 1 | nt | nt | nt | nt | nt
Cc1cc(C(=O)N/N=C/c2ccc(Cl)c([N+](=O)[O-])c2)c(C)n1-c1ccc(F)cc1 | 9 | 1 | 32 | 96* | -1 | 83* | 45*
Cn1ncc(Cl)c1C(=O)NNC(=O)Nc1cccc2ccccc12 | 110* | 2 | -5 | 17 | -6 | nt | nt
Cc1ccc[n+](C(C)C(=O)c2ccc(Cl)cc2)c1 (configuration not stated) | 0 | 1 | -10 | 19 | -4 | nt | nt
CCn1c(=O)n(CC)c2cc(N3CCCC3)c(NC(=O)c3cc(Br)ccc3OC)cc21 | 25 | nt | 15 | 75* | 47 | 20 | nt
O=C(Nc1cccc2c(=O)[nH][nH]c(=O)c12)c1ccc([N+](=O)[O-])cc1 | nt | 0 | nt | nt | nt | nt | nt
CCn1c(O)c(C=C2N=c3ccccc3=N2)sc1=S | 0 | 0 | -15 | -11 | -4 | nt | nt
COc1cccc(NC(=O)Nc2cccc(C(=O)O)c2)c1 | -20 | -2 | -9 | 42 | -2 | nt | nt
S=C(Nc1ccccc1)Nc1nc2ccccc2n1CCOc1ccccc1 | 94* | 4 | 98* | 51* | 20 | 24 | nt
Brc1ccc([C@H]2CN3CCSC3=N2)cc1 | nt | -4 | -11 | -34 | 4 | nt | nt
O=C(CC[C@H]1O[C@@H](n2ccc(=O)[nH]c2=O)[C@H](O)[C@@H]1O)N[C@H](Cc1ccccc1)C(=O)NCC1CCCCC1 | nt | 0 | nt | nt | nt | nt | nt
COc1ccc(C(=O)Nc2ccc(NC(=O)c3ccccc3)cc2)cc1S(=O)(=O)N1CCOCC1 | 2 | 0 | -6 | 86* | 6 | -5 | nt
COC(=O)C1=C(C(=O)OC)[C@@H]2N(Cc3ccccc3)c3ccccc3[C@@]23C[C@@H](C(=O)OC)N(C(=O)c2cccs2)C3=N1 | 1 | 2 | 33 | 60* | -5 | 21 | nt
CCOC(=O)C1CC2CC(C1)CN(C(=O)C1CCCCC1)C2 (configuration not stated) | -7 | 0 | 5 | 2 | -5 | nt | nt
Fc1cccc(Cc2c(-c3ccccc3)nc3c4ccccc4ccn23)c1 | nt | 2 | nt | nt | nt | nt | nt
